SMN2 splice enh – qHTS Assay for Enhancers of SMN2 Splice Variant Expression. HEK293 SMN2-luciferase splicing reporter, luminescence, 30-36 h. Potency, µM (top dose mostly 46.1 µM), for inactives: at the top dose activity change, positive = activation, actives largely listed as activators. hit rate 2.8% among 210,000. AID 1458, 2008; further: % of control where 0% means no effect; nearly all actives have a fitted effect of over 55% in size
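HEK293 cells carry an SMN2 […]–luciferase reporter in which exon 7 inclusion puts luciferase in frame. Cells were plated 10-12 h before compound addition, then incubated 30-36 h at 37C. ONE-Glo luminescence was read; sodium butyrate at 4.5 mM final served as control.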
Rab9 prom act – qHTS Assay for Rab9 Promoter Activators. hit rate 2.8% among 320,000. Huh7 Rab9 promoter-luciferase reporter, luminescence, 24 h. AID 485297, 2010. Potency, µM (highest dose often 9.22 µM), without a hit: at the highest dose activation, negative = inhibition, usual class: activators; further: % of control where 0% means no effect; nearly all actives have a fitted effect of over 60% in size
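Luciferase signal after 10 min detection reagent at ambient indicates Rab9 promoter upregulation; stably transfected Huh7 cells were treated 24 h with compound in DMSO at 37 °C, 5% CO2.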
p53 reactivation – qHTS assay for re-activators of p53 using a Luc reporter | H1299 p53-A138V BP100-luciferase reporter, luminescence, 24 h | Potency, µM (doses to about 92.2 µM), inactives show at the highest dose activity change, positive = activation, actives largely listed as activators | hit rate 0.063% among 320,000 | AID 504706, 2011; further: % of control where 0% means no effect; nearly all actives have a fitted effect of over 45% in size
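H1299 (p53-null), stable ts p53-A138V + BP100-Luc; 1000 cells/well, Opti-MEM/10% FBS; cpd 4 pt, 1:5; 24 h, 37 deg C, 5% CO2; detection reagent 10 min RT; luminescence.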
ELG1 genotox – qHTS screen for small molecules that induce genotoxicity in human embryonic kidney (HEK293T) cells expressing luciferase-tagged ELG1; hit rate 1.3% among 330,000; Potency, µM (titrated, usually from 46 µM), without a hit: at the highest dose activity change, positive = activation, usual class: activators; HEK293T ELG1-luciferase reporter, luminescence, 16 h; further: % of control where 0% means no effect; nearly all actives have a fitted effect of over 60% in size
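DMSO vehicle served as control against compound-treated ELG1-luciferase HEK293T cells; exposure lasted 16 hr at 37 °C and 5% CO2, followed by ONE-Glo luminescence detection after 30 min.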
NPC1 prom act – qHTS Assay for NPC1 Promoter Activators | Huh7 NPC1 promoter luciferase reporter, 24 h | hit rate 2.4% among 320,000 | AID 485313, 2010 | Potency, µM (titrated, usually from 9.22 µM), inactives show top-dose activation, hits mostly activators; further: % of control where 0% means no effect; nearly all actives have a fitted effect of over 60% in size
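Luciferase expression driven by the NPC1 promoter was measured in stably transfected Huh7 cells after a 24 h compound incubation, using a luciferase reagent and a luminescence read.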
FLuc modulator – qHTS profiling assay for firefly luciferase inhibitor/activator using purifed enzyme and Km concentrations of substrates (counterscreen for miR-21 project). hit rate 6.9% among 360,000. purified FLuc, Km substrates, luminescence inhibition. AID 588342, 2011. Potency, µM (top dose mostly 57.5 µM), for the others: at the highest dose activity change, negative = inhibition, hits mostly inhibitors;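 further: plate controls were vehicle for no effect and reference inhibitor for full effect; nearly all actives have a fitted effect of over 55% in size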
Target sequence (P08659 whole entry, looked up): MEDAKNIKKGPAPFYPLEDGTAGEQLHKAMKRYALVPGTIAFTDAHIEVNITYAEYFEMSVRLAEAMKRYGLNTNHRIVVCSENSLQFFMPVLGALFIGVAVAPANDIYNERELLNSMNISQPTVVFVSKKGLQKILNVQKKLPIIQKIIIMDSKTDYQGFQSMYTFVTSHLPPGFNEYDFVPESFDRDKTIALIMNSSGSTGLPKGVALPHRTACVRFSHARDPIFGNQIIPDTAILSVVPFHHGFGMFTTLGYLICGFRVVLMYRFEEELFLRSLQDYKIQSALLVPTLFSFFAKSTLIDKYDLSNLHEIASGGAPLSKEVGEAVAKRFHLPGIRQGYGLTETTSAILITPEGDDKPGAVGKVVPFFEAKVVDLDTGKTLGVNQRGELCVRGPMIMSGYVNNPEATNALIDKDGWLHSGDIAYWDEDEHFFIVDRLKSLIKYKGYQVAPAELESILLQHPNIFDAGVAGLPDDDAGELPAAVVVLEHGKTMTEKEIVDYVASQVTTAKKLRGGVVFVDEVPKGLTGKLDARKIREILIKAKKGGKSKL
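Purified P. pyralis luciferase (10nM final) with 10uM D-luciferin and 10uM ATP (Km levels) in 50mM Tris acetate pH 7.5, 10mM Mg acetate, 0.01% Tween-20, 0.05% BSA; qHTS 6-point titration, ~60 µM downward; luminescence read.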
* marks the source's active call; other numbers are inactive results; ? = inconclusive; nt = no result shown; [ ] = dose if it differs, or a comment. In the library only some 7.3% were active in any assay of this set; here they are far more common. The call rests on the fitted dose curve; in most records, active means well fitted curve in the direction sought with a large enough effect; inconclusive means small, poorly fitted or top-dose-only effect, or another doubt; inactive means no such curve, though single readings can be large; an effect the other way counts as inactive or inconclusive. Potency means the concentration at half of the fitted maximal effect.

SMILES | SMN2 splice enh | Rab9 prom act | p53 reactivation | ELG1 genotox | NPC1 prom act | FLuc modulator
O=C(Cn1c(=O)n(-c2ccc(Cl)cc2)c(=O)c2sc3ccccc3c21)NC1CCCCC1 | 4% | nt | nt | nt | nt | 1%
CCc1ccc(-n2c(=O)c3sc4ccccc4c3n(CC(=O)N3CCCC3)c2=O)cc1 | 18% | nt | nt | nt | nt | 2%
Cc1ccc(C2=Nc3cccnc3C(c3ccccc3)=NN2)cc1 | 13µM* | 3.2µM* | 12% | ? | 3.5µM* | 11µM*
C/C=C\c1ccc(OC)cc1 | 0% | nt | nt | nt | nt | nt
Nc1nc(NC(=O)c2ccccc2Cl)nn1-c1ccccc1 | nt | 22% | 11% | 5% | 2% | -19%
O=C(OCc1nc2ccccc2s1)C1CCN(C2=NS(=O)(=O)c3ccccc32)CC1 | 18% | ? | ? | ? | 7% | 11µM*
Cc1ccccc1-n1c(C)cc(/C=C(\C#N)C(=O)NCC2CCCO2)c1C (stereo unspecified) | -7% | ? | ? | 10µM* | 0% | 0.95µM*
CN=c1scc(-c2ccccc2Br)n1/N=C/c1ccc[nH]1 | nt | ? | -5% | 0.46µM* | ? | 1.1µM*
c1ccc(-n2nnnc2SCc2cn3ccccc3n2)cc1 | 9% | 8% | -1% | -4% | 7% | -3%
NC(=O)[C@@H]1CCCN1Cc1ccc2c(c1)OCO2 | -5%[9.22 µM] | nt | nt | nt | nt | nt
Cc1nc2nc[nH]n2c(=O)c1CCOC(=O)c1ccccc1F | nt | 13% | 5% | 3% | -4% | 11µM*
Cc1cc(C)c2c(N)c(C(=O)NC3CC3)sc2n1 | -8% | 6% | -1% | -1% | -4% | -16%
COc1cccc(-c2ccc3ncnc(NCc4cccc(F)c4)c3c2)c1 | nt | -2% | nt | nt | -2% | -1%
O=C(NCCc1ccccc1)C(=Cc1ccc(C(=O)O)cc1)C(=O)NCCc1ccccc1 | 21% | 0% | -1% | 3% | -8% | -7%
Oc1ccccc1/C=N/Nc1ncc(Br)cn1 | -73% | 25% | ? | 16µM* | -3% | ?
CCOC(=O)C(=O)Nc1cccc(C(=O)OCC)c1 | 9% | -1% | 1% | 0% | -1% | -9%
O=C(Nc1ccc2c(c1)OCCO2)c1cccs1 | 6.3µM* | 1.6µM* | ? | 16µM* | 2.8µM* | 5.4µM*
O=C(CC(=O)c1ccccc1O)c1ccc(F)cc1 | -47% | 30% | ? | ? | ? | ?
Cc1ccc(NC(=O)NC2CCCCC2)cc1Cl | 13µM* | ? | nt | 3.7µM* | 3.2µM* | ?
Cc1ccc(C(=O)Nc2cccc(C(=O)O)c2)cc1S(=O)(=O)N1CCOCC1 | 13µM* | 2.2µM* | 17% | 12% | 1.3µM* | 1.1µM*
NC(=O)c1ccsc1N | nt | -4% | 5% | 0% | -1% | 0%
COc1ccc(NC(=O)c2ccc(C)cc2)cc1 | nt | 0.45µM* | nt | 2.1µM* | 0.4µM* | 2.7µM*
O=C(CN1C(=O)C2CCCCN2c2ccc(C(=O)N3CCCC3)cc21)NCc1cccc(Cl)c1 (stereo unspecified) | nt | nt | nt | nt | nt | -10%
Cc1ccccc1C(=O)OCc1nnc(-c2ccc(Cl)cc2)o1 | 11% | 21% | 16% | 8% | -1% | 19µM*
COCCn1c(C)cc(C2=NNC(=NC3CC3)SC2)c1C | -103% | -37% | -9% | -19% | -42% | 0.24µM*
SMILES | SMN2 splice enh | Rab9 prom act | p53 reactivation | ELG1 genotox | NPC1 prom act | FLuc modulator
COc1ccc(NC(=O)c2cc(-c3ccccc3Cl)on2)cc1OC | nt | 14% | nt | 7% | 14% | 7.6µM*
Cc1ccc(NC(=O)c2cc(S(=O)(=O)N3CCCCC3)c[nH]2)cc1N(C)C | nt | nt | nt | nt | nt | 0%
COc1cccc2sc(N(CCN(C)C)C(=O)c3ccc4c(c3)CCCC4)nc12 | nt | 4% | 14% | -11% | -3% | 2%
CCN(CC)c1ccc(NC(=O)c2ccco2)cc1 | 3.2µM* | ? | ? | 1.8µM* | 1.6µM* | 3µM*
CCC(C)c1ccc(NC(=O)c2[nH]c(C)c(C(C)=O)c2C)cc1 (stereo unspecified) | nt | 15% | 2% | 7% | 25% | 19µM*
Cc1cc(NC(=O)c2ccc3c(c2)OCO3)no1 | 11µM* | 1.6µM* | ? | ? | 2.5µM* | 11µM*
CCOc1ccc(NC(=O)/C=C\C(=O)N(c2ccc(C(C)C)cc2)C(C(=O)NCc2ccco2)c2ccc(F)cc2)cc1 (stereo unspecified) | nt | nt | nt | nt | nt | 3%
Cc1cc(C)cc(NC(=O)CSc2ccc(-c3ccccn3)nn2)c1 | nt | -1% | -5% | ? | 0% | ?
CNC(=S)N/N=C/c1ccc(-c2cccc(C(=O)O)c2)o1 | nt | 2.8µM* | 18% | ? | 2.2µM* | 6.7µM*
CCOC(=O)c1c(C)c(C(=O)NCCc2ccccc2)c(C)n1C | 16µM* | 3.5µM* | 19% | ? | ? | ?
Cc1ccc2c(c1)COc1c3ccc(C(=O)N[C@@H](C)CO)cc3nn1-2 | nt | 2.2µM* | 1% | ? | 1.6µM* | 3.4µM*
Cc1c(CCC(=O)O)c(=O)oc2cc3occ(-c4ccc(Br)cc4)c3cc12 | nt | -5% | -4% | 0% | -6% | 17µM*
O=c1cc(-c2cccc(F)c2)[nH]c2ccccc12 | -27% | -21% | 4% | ? | -12% | -26%
CC(C)N1CCc2c(sc(NC(=O)CN3C(=O)c4ccccc4C3=O)c2C(N)=O)C1 | 0% | -4% | 2% | 1% | 0% | 0%
CC(=O)c1ccc(NC(=O)C2CCC(CNS(=O)(=O)c3cccc4nsnc34)CC2)cc1 (stereo unspecified) | -6% | nt | nt | nt | nt | 4%
COc1ccc(-c2cc(=O)c3c(O)c(OC)c(O)cc3o2)cc1 | nt | 3.5µM* | 11% | 1.8µM* | 3.2µM* | 0.27µM*
COc1cccc(C(=O)NCCc2csc(-c3ccc(Cl)cc3)n2)c1 | nt | nt | nt | nt | nt | 21µM*
COc1ccc(CNC(=O)C(=O)NCC(c2cccs2)S(=O)(=O)c2cccs2)cc1 (stereo unspecified) | nt | nt | nt | nt | nt | -11%
COc1ccc(S(=O)(=O)Nc2ccc(-c3ccc4nnc(C)n4n3)cc2)c(OC)c1 | nt | ? | -18% | ? | -3% | 2%
COc1ccc(/C=N/NC(=O)c2ccccc2OCc2ccccc2)c(OC)c1 | -14% | 1% | 1% | -12% | -2% | 17µM*
C=CCn1c(SCC(=O)Nc2ccc(N3CCOCC3)cc2)nnc1-c1ccco1 | nt | 5% | 2% | 0% | 6% | ?
COc1ccc(-c2ccc(SCC(=O)N3CC(=O)Nc4ccccc43)nn2)cc1 | nt | 28% | ? | 3% | 25% | 3µM*
CC(=O)Nc1ccc(NC(=O)c2cc(-c3ccc4c(c3)OCCO4)on2)cc1 | nt | nt | nt | nt | nt | 0.34µM*
